Our source for the residual activity values is ChEMBL document CHEMBL2218924, “A broad activity screen in support of a chemogenomic map for kinase signalling research and drug discovery” (Biochem J, 2013).

For the first test, the target named is Protein-tyrosine kinase 2-beta (Homo sapiens) (UniProt Q14289). Conditions: at 1 µM.
Protein-tyrosine kinase 2-beta (Homo sapiens), sequence (Q14289 whole entry, looked up): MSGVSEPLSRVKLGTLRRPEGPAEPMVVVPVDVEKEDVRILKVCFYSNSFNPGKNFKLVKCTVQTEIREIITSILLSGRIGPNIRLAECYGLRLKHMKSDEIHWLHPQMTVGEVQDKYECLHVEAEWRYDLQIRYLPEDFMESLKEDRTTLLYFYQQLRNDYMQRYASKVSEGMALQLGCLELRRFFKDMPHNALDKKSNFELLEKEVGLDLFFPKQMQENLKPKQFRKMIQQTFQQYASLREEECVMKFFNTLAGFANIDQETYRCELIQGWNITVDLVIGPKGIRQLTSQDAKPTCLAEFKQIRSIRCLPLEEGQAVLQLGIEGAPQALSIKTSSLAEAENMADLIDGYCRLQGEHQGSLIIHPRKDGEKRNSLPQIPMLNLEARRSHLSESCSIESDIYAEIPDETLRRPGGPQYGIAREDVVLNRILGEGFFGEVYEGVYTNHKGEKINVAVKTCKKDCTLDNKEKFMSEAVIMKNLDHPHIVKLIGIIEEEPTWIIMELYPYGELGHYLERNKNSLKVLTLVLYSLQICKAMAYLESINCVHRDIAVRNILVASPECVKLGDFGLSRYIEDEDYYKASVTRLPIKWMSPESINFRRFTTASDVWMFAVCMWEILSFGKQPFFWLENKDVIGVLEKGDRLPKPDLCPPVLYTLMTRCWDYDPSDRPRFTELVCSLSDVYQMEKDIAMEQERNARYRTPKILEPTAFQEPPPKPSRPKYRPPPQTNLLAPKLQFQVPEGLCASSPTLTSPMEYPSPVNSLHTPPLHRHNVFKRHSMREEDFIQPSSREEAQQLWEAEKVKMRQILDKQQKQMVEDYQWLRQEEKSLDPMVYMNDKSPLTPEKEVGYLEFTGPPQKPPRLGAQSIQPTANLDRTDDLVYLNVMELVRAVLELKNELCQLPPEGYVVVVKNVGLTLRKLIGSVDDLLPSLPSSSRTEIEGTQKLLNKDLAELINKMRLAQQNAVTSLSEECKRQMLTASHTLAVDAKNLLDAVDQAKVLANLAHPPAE
For `O=c1cc(N2CCOCC2)oc2c(-c3ccccc3)cccc12`, the residual activity was 127%.

For the compound `O=C1NC(=O)C(c2cn(CCCn3ccnc3)c3ccccc23)=C1Nc1ccccc1`, the residual activity came out at 121%.

On to `CCN(CC)CCNC(=O)c1c(C)[nH]c(/C=C2\C(=O)Nc3ccc(Cl)cc32)c1C`, for which the residual activity was determined as 15%.

Take `O=C1NC(=O)C(c2c[nH]c3ccccc23)=C1c1c[nH]c2ccccc12`: the residual activity is 97%.

Take `Oc1cccc(-c2nc(N3CCOCC3)c3oc4ncccc4c3n2)c1`: the residual activity worked out at 142%.

In the case of `CCCCc1c(-c2ccc(OC)cc2)[nH]c2nccnc12`, the residual activity was 54%.

In the case of `Cn1c2ccccc2c2c3c(c4c5ccccc5n(CCC#N)c4c21)CNC3=O`, the residual activity is 4%.

Take `COc1ccc2c(c1)c(C1=C(c3c[nH]c4ccccc34)C(=O)NC1=O)cn2CCCN(C)C`: the residual activity was 116%.

Turning to `COc1ccc(CNC(=O)Nc2ncc([N+](=O)[O-])s2)cc1`, the residual activity is 72%.

Take `COc1cc2c(cc1OC)-c1n[nH]c(Nc3cccc(F)c3)c1C2`: the residual activity is 79%.

`c1ccc(-c2cnc(Nc3ccc(OCCN4CCCC4)cc3)s2)cc1`: the residual activity stood at 105%.

On to `Nc1nc(Nc2ccc(S(N)(=O)=O)cc2)nn1C(=O)c1c(F)cccc1F`, for which the residual activity was determined as 55%.

For the compound `NCCNc1ncc(C(N)=O)c(Nc2cccc(C(F)(F)F)c2)n1`, the residual activity stood at 27%.

In the case of `O=C(Nc1ccc(Cl)cc1)c1ccccc1NCc1ccncc1`, the residual activity was determined as 128%.

As to `O=C(Nc1nc2ccccc2n1CCN1CCOCC1)c1cccc([N+](=O)[O-])c1`, the residual activity stood at 114%.

As to `COc1cc2nccc(Oc3ccc(NC(=O)Nc4cc(C)on4)c(Cl)c3)c2cc1OC`, the residual activity is 34%.

Take `O=C1NC(=O)C(c2cn(CCCO)c3ncccc23)=C1c1cnccn1`: the residual activity was determined as 100%.

On to `N#C/C(=C\c1ccc(O)c(O)c1)C(=O)NCc1ccccc1`, for which the residual activity turned out to be 146%.

On to `O=C(c1cc2cc(O)ccc2[nH]1)c1cc2cc(O)ccc2[nH]1`, for which the residual activity turned out to be 68%.

The target is the same in another test. Conditions: at 10 µM.
In the case of `O=C1NC(=O)C(c2cn(CCCn3ccnc3)c3ccccc23)=C1Nc1ccccc1`, the residual activity was determined as 81%.

Take `CCN(CC)CCNC(=O)c1c(C)[nH]c(/C=C2\C(=O)Nc3ccc(Cl)cc32)c1C`: the residual activity was 3%.

With `O=C1NC(=O)C(c2c[nH]c3ccccc23)=C1c1c[nH]c2ccccc12`, the residual activity is 28%.

On to `Oc1cccc(-c2nc(N3CCOCC3)c3oc4ncccc4c3n2)c1`, for which the residual activity amounted to 95%.

On to `CCCCc1c(-c2ccc(OC)cc2)[nH]c2nccnc12`, for which the residual activity turned out to be 32%.

With `Cn1c2ccccc2c2c3c(c4c5ccccc5n(CCC#N)c4c21)CNC3=O`, the residual activity came out at 4%.

As to `O=C1Nc2ccccc2/C1=C\c1c(Cl)[nH]c2ccccc12`, the residual activity stood at 65%.

For `COc1ccc2c(c1)c(C1=C(c3c[nH]c4ccccc34)C(=O)NC1=O)cn2CCCN(C)C`, the residual activity was determined as 32%.

For the compound `COc1ccc(CNC(=O)Nc2ncc([N+](=O)[O-])s2)cc1`, the residual activity is 77%.

In the case of `COc1cc2c(cc1OC)-c1n[nH]c(Nc3cccc(F)c3)c1C2`, the residual activity was 32%.

As for `c1ccc(-c2cnc(Nc3ccc(OCCN4CCCC4)cc3)s2)cc1`, the residual activity stood at 43%.

As to `Nc1nc(Nc2ccc(S(N)(=O)=O)cc2)nn1C(=O)c1c(F)cccc1F`, the residual activity turned out to be 14%.

Consider `NCCNc1ncc(C(N)=O)c(Nc2cccc(C(F)(F)F)c2)n1`, for which the residual activity came to 3%.

For the compound `O=C(Nc1ccc(Cl)cc1)c1ccccc1NCc1ccncc1`, the residual activity was 74%.

`O=C(Nc1nc2ccccc2n1CCN1CCOCC1)c1cccc([N+](=O)[O-])c1`: the residual activity worked out at 86%.

Take `COc1cc2nccc(Oc3ccc(NC(=O)Nc4cc(C)on4)c(Cl)c3)c2cc1OC`: the residual activity was found to be 8%.

Take `O=C1NC(=O)C(c2cn(CCCO)c3ncccc23)=C1c1cnccn1`: the residual activity was found to be 79%.

For the compound `N#C/C(=C\c1ccc(O)c(O)c1)C(=O)NCc1ccccc1`, the residual activity was 101%.

Consider `N#C/C(=C1/Nc2ccccc2S1)c1ccnc(NCCc2cccnc2)n1`, for which the residual activity is 58%.

In the case of `O=C(c1cc2cc(O)ccc2[nH]1)c1cc2cc(O)ccc2[nH]1`, the residual activity amounted to 20%.

The target of the next test is Receptor-interacting serine/threonine-protein kinase 2 (Homo sapiens) (UniProt O43353). As to conditions: at 1 µM.
Receptor-interacting serine/threonine-protein kinase 2 (Homo sapiens), sequence (O43353 whole entry): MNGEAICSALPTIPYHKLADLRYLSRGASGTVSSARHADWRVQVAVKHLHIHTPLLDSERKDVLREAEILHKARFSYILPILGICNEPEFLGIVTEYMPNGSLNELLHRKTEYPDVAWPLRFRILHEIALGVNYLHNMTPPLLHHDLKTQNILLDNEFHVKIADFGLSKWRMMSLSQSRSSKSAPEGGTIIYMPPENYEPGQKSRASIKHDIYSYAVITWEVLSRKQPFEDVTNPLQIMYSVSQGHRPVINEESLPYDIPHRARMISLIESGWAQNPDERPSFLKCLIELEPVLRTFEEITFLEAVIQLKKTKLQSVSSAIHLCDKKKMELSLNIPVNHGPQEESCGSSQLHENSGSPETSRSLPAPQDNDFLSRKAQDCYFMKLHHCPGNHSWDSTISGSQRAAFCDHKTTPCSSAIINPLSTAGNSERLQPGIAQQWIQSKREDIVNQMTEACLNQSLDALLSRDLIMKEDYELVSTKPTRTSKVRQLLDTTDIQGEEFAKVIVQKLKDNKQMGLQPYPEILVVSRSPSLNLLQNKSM
Regarding `O=C1NC(=O)C(c2cn(CCCn3ccnc3)c3ccccc23)=C1Nc1ccccc1`, the residual activity is 78%.

Regarding `O=c1c(-c2ccc(F)cc2)c(-c2ccncc2)[nH]n1-c1ccc(Cl)cc1`, the residual activity was 47%.

`CCN(CC)CCNC(=O)c1c(C)[nH]c(/C=C2\C(=O)Nc3ccc(Cl)cc32)c1C`: the residual activity stood at 62%.

Regarding `Oc1cccc(-c2nc(N3CCOCC3)c3oc4ncccc4c3n2)c1`, the residual activity was determined as 89%.

Turning to `CCCCc1c(-c2ccc(OC)cc2)[nH]c2nccnc12`, the residual activity was determined as 67%.

Regarding `NC(=O)c1ccc(-c2nc(-c3ccc4c(c3)OCCO4)c(-c3ccccn3)[nH]2)cc1`, the residual activity was 55%.

In the case of `O=C1Nc2ccccc2/C1=C\c1c(Cl)[nH]c2ccccc12`, the residual activity amounted to 84%.

As to `COc1ccc(CNC(=O)Nc2ncc([N+](=O)[O-])s2)cc1`, the residual activity stood at 79%.

As to `COc1cc2c(cc1OC)-c1n[nH]c(Nc3cccc(F)c3)c1C2`, the residual activity was 30%.

Regarding `c1ccc(-c2cnc(Nc3ccc(OCCN4CCCC4)cc3)s2)cc1`, the residual activity was 43%.

Take `Nc1nc(Nc2ccc(S(N)(=O)=O)cc2)nn1C(=O)c1c(F)cccc1F`: the residual activity was found to be 62%.

As for `CCN1/C(=C/C(C)=O)Sc2ccc(OC)cc21`, the residual activity was determined as 71%.

For the compound `Nc1nccc(-c2c(-c3ccc(F)cc3)ncn2C2CCNCC2)n1`, the residual activity came to 43%.

`COc1cc2nccc(Oc3ccc(NC(=O)Nc4cc(C)on4)c(Cl)c3)c2cc1OC`: the residual activity was found to be 21%.

Regarding `O=C1NC(=O)C(c2cn(CCCO)c3ncccc23)=C1c1cnccn1`, the residual activity was determined as 94%.

Turning to `O=C(c1cc2cc(O)ccc2[nH]1)c1cc2cc(O)ccc2[nH]1`, the residual activity was determined as 18%.
